Source: PubChem BioAssay
The sample as a whole holds a higher share of hits than the screen did.
Pf Dd2 growth – blocks in vitro growth of P. falciparum Dd2; P. falciparum Dd2 growth, SYBR Green, 72 h; Potency, µM (top dose mostly 28.9 µM), for the others: at the highest dose activity, negative = inhibition, actives largely listed as inhibitors; 120,000 tested, 4.3% active; active means well fitted inhibition curve with a large enough effect;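 further: plate controls were DMSO vehicle for no effect and reference drug for full effect; nearly all actives have a fitted effect of over 65% in size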
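Readout: SYBR Green fluorescence, 485 nm excitation, 535 nm emission, after ~16 h lysis at 37C. Before that, Dd2-infected red cells (2.5% hematocrit) grew 72 h with compound, 29 uM top final concentration.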
An asterisk follows results filed as active; i = inactive; [ ] = another dose, or the depositor's remark. Potency means the concentration at half of the fitted maximal effect.

SMILES	Pf Dd2 growth
O=C(NC1CCN(Cc2ccccc2)CC1)c1ccc(Cn2c(=O)c3ccccc3n(Cc3ccccc3)c2=O)cc1	-15%
CCOc1cc(C(=O)NC2CCN(c3cc(-c4ccccc4)[nH]n3)CC2)cc(OCC)c1OCC	-23%
Cc1nc(C2(C)CCN(S(=O)(=O)c3c(C)noc3C)CC2)no1	-8%
CCn1ccc(C(=O)N2CC(Oc3cccc(-c4nc(C)no4)c3)C2)n1	-24%[5.79 µM]
Cc1ccc(F)cc1S(=O)(=O)N(C)CC1CCOCC1	14%
COc1ccccc1CNC(=O)C1CC(=O)N(c2n[nH]c3cccc(F)c23)C1 (configuration not stated)	-6%
Cc1ccc2c(c1)c(=O)c(C(=O)c1ccccc1)cn2Cc1ccccc1F	13µM*
COc1ccc(Cl)cc1NC(=O)CCC1CCCN(C(=O)CN2CCOC2=O)C1 (configuration not stated)	1%
COCc1noc([C@@H]2CN(S(=O)(=O)Cc3ccc(F)cc3)C[C@H]2C(N)=O)n1	9%
O=C(CC1CCS(=O)(=O)C1)N1CCCC(c2ccccc2)(c2ccccc2)C1 (configuration not stated)	-18%
CCOc1ccccc1CN1CCC2(CCN(C(=O)c3cccc(OC)c3)CC2)Oc2ccccc21	-31%
COc1ccc(-c2cc(C[C@H]3CNCC[C@H]3CC(=O)N3CCOCC3)no2)cc1	9%[44.1 µM]
CCOc1ccccc1CNCc1cccn1-c1nnc(N2CCN(c3ccccc3)CC2)s1	7.1µM*
O=C(C1CCC1)N1CCOc2ccc(CN3CCc4ccccc4C3)cc2C1	10µM*
COc1ccc2cc1Nc1ccc(cc1)C[C@H](NCc1ccncc1)C(=O)N(C)[C@H](C(=O)NCc1ccc(OC(F)(F)F)cc1)C2	-20%
O=C(NCCn1cccc1-c1nc(-c2ccc3c(c2)OCO3)no1)c1ccc2c(c1)OCO2	13µM*
CCS(=O)(=O)N1CCC(F)(c2nc(-c3ccccc3)no2)CC1	-19%
Cc1ccsc1[C@@H]1CCN(C(=O)CCc2ccc(F)cc2F)C[C@H]1O	-9%
CC(C)(C)OC(=O)N1CCC(c2c(C(=O)N3CCCCC3)cnn2-c2ccc(F)cc2)CC1	3%
COc1cccc(CN2CCc3c(cc(C(=O)Nc4ccccc4)n3C)C2)c1	1.1µM*
O=C(N[C@H]1CCN2C(=O)c3cc(-c4ccsc4)ccc3NC(=O)[C@H]12)c1cnccn1	-14%[44.1 µM]
Cc1cc2[nH]c(=O)c(=O)[nH]c2cc1S(=O)(=O)N1CCN(c2ccccc2F)CC1	9%
CC(C)(C)CC(=O)N1CCC(C(NC(=O)c2ccccc2Cl)C(=O)N2CCCCC2)CC1 (configuration not stated)	-17%
Cc1cc(C)cc(Nc2nc3c(S(=O)(=O)c4cccc(Cl)c4)nnn3c3ccsc23)c1	-11%
O=C1OCC2=C1C(c1ccccc1)NC(=O)N2CC(=O)N1CCOCC1 (configuration not stated)	-1%
SMILES	Pf Dd2 growth
CC(C)CN1C(=O)c2ccccc2C(C(=O)Nc2nncs2)C12CCCC2 (configuration not stated)	13µM*
Cc1noc(C)c1-c1cc2c(cc(C)n2C)c(-c2ccccc2)n1	i
CCCCOc1ccc(C2C(C(=O)Nc3ccccc3OC)=C(C)Nc3nnnn32)cc1OC (configuration not stated)	i
Cc1nn2c(c1-c1ccccc1C(C)C)N(Cc1cccc(C(=O)O)c1)CCC2	4.5µM*
CCCNC(=O)N[C@@H]1CCC[C@@H](C(=O)NCc2cc(F)cc(F)c2)CC(=O)N(C)C1	5%[44.1 µM]
COc1nc2c(cc1CNC(=O)Cn1ccc(C)n1)C(=O)N(C1CCCC1)C2	-6%
N#Cc1ccc(CN2CCC3(CC2)COc2ccccc2C(=O)N3)cc1	2.5µM*
O=C(Nc1nc2n(n1)C(c1ccc(Cl)cc1)C=C(c1ccccc1)N2)c1ccco1 (configuration not stated)	13µM*
O=C(CC1CCCCC1)N1CCC(c2n[nH]c(=O)n2-c2ccccc2)CC1	i
CCn1c(=O)c2c(cc(C)n2C)n(CC(=O)Nc2c(C)cccc2C)c1=O	15%
CCC(=O)C1=C(c2cccc(OC)c2)N(C(=O)CC)n2c(nnc2C2CCCCC2)S1	2.8µM*
O=C1NC(=NC2CCCCC2)C2(CCN(CC3CC3)CC2)N1c1cc(F)cc(F)c1	-25%
FC(F)(F)c1cc(Nc2cnc3ccc(N4CCOCC4)nn23)ccc1Cl	-17%[44.1 µM]
O=C1CC2(CCN(Cc3ccc(C(F)(F)F)cc3)CC2)Oc2cc(Cl)ccc21	i
Cc1ccc2nc(-c3ccc(O)cc3)c(Nc3ccc4c(c3)OCCO4)n2c1	-5%
Cc1ccc(NC(=O)N2CCC(CCNC(=O)C3CC3)CC2)cc1	i
Cc1cnc(C(=O)NC2C[C@H]3CC[C@@H](C2)N3C(=O)c2cccs2)cn1 (some centres not stated)	-20%
CCN1CC(CN(C)Cc2cn(-c3ccccc3C)nc2-c2ccc(OC)c(F)c2)CC1=O (configuration not stated)	10µM*
COc1ccccc1N1CCN(S(=O)(=O)c2cc3[nH]c(=O)c(=O)[nH]c3cc2C)CC1	-7%
FC(F)(F)c1ccc2nc([C@H]3CCN(CC4CC4)C3)[nH]c2c1	13µM*
CCc1ccc(C(=O)N2CCC3(CC2)N(c2ccccc2)C(=O)CS3(=O)=O)cc1	-29%
COc1ccc(-c2ccccc2NC(=O)C2CCCN2C(=O)C2(C)CC2)cc1 (configuration not stated)	-10%
O=C(C1CC1)N1CCC(n2cc(-c3nc(-c4ccccc4)no3)nn2)CC1	i
COc1ccc([S+](=O)([O-])c2nnn3c2nc(NC2CC2)c2ccccc23)cc1	14%
COc1ccc(-c2cc3c(=O)n(CCNC(=O)c4ccc(F)cc4)ccn3n2)cc1	i
SMILES	Pf Dd2 growth
O=C(Nc1ccc(S(=O)(=O)N(Cc2ccccc2)c2ccccc2)cc1)c1ccc(F)cc1	69%
Cc1nc2ccccc2n1Cc1cc(C(=O)N(C)CCOc2ccccc2)n[nH]1	-16%
CCc1ccccc1OCC(=O)c1ccc2c(c1)N(CC(=O)NCCCOC)C(=O)CO2	i
Cn1cc(CN2Cc3c(cc(N4CCOCC4)nc3-c3ccc(CO)cc3)C2=O)cn1	i
Fc1ccc(-c2ccc3ncc(Nc4ccnc(N5CCOCC5)c4)n3n2)cc1	0.56µM*
Cc1ccccc1CN1C(=O)c2ccccc2Sc2ccc(C(=O)N3CCCC3)cc21	-17%
CCC(CC)NC(=O)c1cnc2cc(C)nn2c1	6%[44.1 µM]
COCCN1CC2(CCCN(C(=O)c3cc(-c4ccsc4)n[nH]3)C2)CCC1=O (configuration not stated)	-18%
O=C(CCCCCn1c(=O)[nH]c2ccccc2c1=O)NCCc1ccccc1	-5%
Cc1ccccc1OC1(C(=O)O)CCN(c2ncccc2C(N)=O)CC1	-3%
COc1ccc(C(=O)NC(C(=O)N2CCCC2)C2CCN(C(=O)c3ccccc3)CC2)cc1 (configuration not stated)	-22%
O=S1(=O)CCCN1C1CCN(Cc2cccc3ccccc23)CC1	-6%
COc1ccccc1-c1nc(-c2nnn3c2COC(c2ccccc2Cl)C3)no1 (configuration not stated)	-5%
COc1ccc(N2CCN(C(=O)CSc3nc4ccccc4nc3Cc3ccc(Cl)cc3)CC2)cc1	i
